Reference: PubChem BioAssay AID602233 (National Center for Advancing Translational Sciences (NCATS), 2012)
In all, about 380,000 compounds went through this assay and about 170 (0.045%) were called active. For the sample, actives were picked, then their nearest neighbours and some compounds at random. Values without a mark were called inactive. Calls come from the whole dose curve; as a rule, active = well fitted inhibition curve with a large enough effect; inconclusive = small, poorly fitted or top-dose-only effect; inactive = no such curve, though single readings can be large or run the other way.

target: Phosphoglycerate kinase, glycosomal (Trypanosoma brucei brucei) (UniProt P07378); assay: qHTS Assay to Find Inhibitors of Phosphoglycerate Kinase; settings: PGK/GAPDH coupled, Kinase-Glo luminescence, 60 min; series mostly up to 57.5 µM; activity change, negative = inhibition: at the top concentration; note: nearly all actives have a fitted effect of over 60% in size
Sequence (P07378 whole entry, looked up): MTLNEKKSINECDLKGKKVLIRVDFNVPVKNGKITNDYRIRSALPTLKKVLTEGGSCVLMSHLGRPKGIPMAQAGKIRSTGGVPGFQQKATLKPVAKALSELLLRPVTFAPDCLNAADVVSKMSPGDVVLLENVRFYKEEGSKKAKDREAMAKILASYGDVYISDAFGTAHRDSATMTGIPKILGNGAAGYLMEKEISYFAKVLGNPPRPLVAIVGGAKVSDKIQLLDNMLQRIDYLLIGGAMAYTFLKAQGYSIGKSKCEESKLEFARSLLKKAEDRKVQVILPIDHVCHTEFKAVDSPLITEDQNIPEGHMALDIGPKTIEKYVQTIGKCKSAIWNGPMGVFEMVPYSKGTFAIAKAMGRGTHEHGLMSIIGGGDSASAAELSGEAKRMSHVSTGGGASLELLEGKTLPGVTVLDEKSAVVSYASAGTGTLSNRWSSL
Description: Several species of the Trypanosomatidae family of parasitic protozoans cause a spectrum of diseases throughout the tropical and subtropical world. Sleeping sickness, caused by two subspecies of Trypanosoma brucei, is endemic to areas of sub-Saharan Africa, while Chagas disease, a manifestation of Trypanosoma cruzi infection, is prevalent throughout Central and South America. In addition, many species of Leishmania are responsible for a range of cutaneous and visceral diseases, causing ulcers, destructive lesions and kalaazar, a lethal infection of the viscera. Collectively, these organisms infect 30 million people worldwide (~500 million live in endemic areas), and account for ~130,000 deaths annually. Given their debilitating and prevalent nature, trypanosomatid parasites impose a heavy medical, economic and social burden on entire populations, primarily in the developing world. The problem is further exacerbated by the fact that existing treatments have progressed little in the past 50 years, and current drugs show high toxicity and poor efficacy. […] Blood-stream stages of T. brucei are entirely dependent on glycolysis as a source of ATP, and the tricarboxylic acid cycle and oxidative phosphorylation are both repressed. Glycolysis in axenically cultured T. cruzi, representing the intracellular pathogenic stage, is also essential for these parasites. […] Previous studies have shown that the glycolytic enzyme, phosphoglycerate kinase (PGK), is a viable target for drugs to kill these parasites. […] NIH Molecular Libraries Probe Production Network [MLPCN] NIH Chemical Genomics Center [NCGC] MLPCN Grant: R03 MH093212 PI Name: Malcolm Walkinshaw, University of Edinburgh
3ul of substrate/PGK buffer (columns 1,2,5-48) are dispensed into Greiner white solid bottom 1536-well assay plates; columns 3-4 receive only TEA buffer as 0x PGK controls. Compounds are then transferred via Kalypsys pin tool equipped with 1536-pin array (10nl slotted pins, V&P Scientific, San Diego, CA). Following addition of compound, 1ul of GAPDH (100nM final concentration, all columns) is added to initiate the reaction (this upstream coupling enzyme is necessary for in-well production of PGK substrate, 1,3-bisphosphoglycerate (1,3-BPG), which is unstable and not commercially available). The plates are then incubated at room temperature for 60 minutes. Kinase-Glo Plus reagent is added (2ul) and plates incubated for 10 minutes, before being transferred to a ViewLux high-throughput CCD imager (PerkinElmer) wherein single end-point measurements of luminescence are acquired using a clear filter. All reagents are diluted in an assay buffer consisting of 100mM TEA (pH 7.6), 5mM MgCl2 and 0.01% Tween-20.
% is set by controls: 0 for no effect and ±100 for the full control effect.

SMILES | activity change, negative = inhibition | outcome
CCCS(=O)(=O)c1ncc(Cl)c(C(=O)Nc2scc(-c3ccccc3)c2C(=O)OCC)n1 | -0.928% | –
Cc1ccccc1OCc1ccc(-c2nc(C#N)c(N3CCCCC3)o2)o1 | -5.61% | –
COc1ccccc1-c1noc(CSc2nnc(-c3ccccc3)n2-c2ccc(C)c(C)c2)n1 | – | inactive
O=C(Cn1c(=O)n(Cc2ccccc2)c(=O)c2sc3ccccc3c21)Nc1ccccc1F | -5.67% | –
O=C(CC(c1cccs1)N1Cc2ccccc2C1=O)Nc1ccc(F)c(F)c1 (configuration not stated) | – | inactive
Cc1ccc(C2CCN(C(=O)c3cnn(-c4ccccc4Cl)c3C3CCN(C(=O)OC(C)(C)C)CC3)C2)cc1 (configuration not stated) | – | inactive
Cc1ccc(Cl)cc1NC(=O)CCS(=O)(=O)c1ccc(Br)s1 | -2.54% | –
CC(C)Cn1c(=O)c2ccccc2n2c(CCC(=O)N3CCN(c4cccc(Cl)c4)CC3)nnc12 | -8.58% | –
Cc1ccc(O)c(NC(=O)CCS(=O)(=O)c2nc(-c3ccc4c(c3)OCO4)cc(C(F)(F)F)n2)c1 | -6.86% | –
CN(Cc1ccccc1)c1ncnc2onc(-c3ccc(F)cc3)c12 | -9.68% | –
Cc1ccc(C(=O)N2c3ncnn3C3(CCCCC3)[C@@H]3CCCC[C@@H]32)cc1 | -3.66% | –
COc1ccc(C2=CC(c3ccccc3Cl)n3nc(-c4ccc(Cl)cc4)nc3N2)cc1 (configuration not stated) | 5.67% | –
Cc1ccc(CNC(=O)CCNS(=O)(=O)c2ccc3c(c2)oc(=O)n3C)cc1 | 1.22% | –
O=C(CCn1c(=O)c2ccccc2n(Cc2ccc(Cl)cc2)c1=O)NCc1ccc2c(c1)OCO2 | 2.73% | –
CC(C)(C)OC(=O)N1CCC(c2c(C(=O)Nc3ccc4c(c3)OCO4)cnn2-c2ccccc2)CC1 | -5.35% | –
COC(=O)c1ccccc1NC(=O)C(Cc1ccccc1)N1Cc2ccccc2C1=O (configuration not stated) | – | inactive
Cc1nn(C(=O)c2c(F)cccc2F)c(C)c1S(=O)(=O)N1CCOCC1 | -7.86% | –
Cc1ccc(CN2C(=O)SC(Nc3ccccc3)C2=O)cc1 (configuration not stated) | -1.1% | –
Cc1cccc(C(=O)NCCc2nc3ccccc3n2Cc2ccccc2Cl)c1 | 2.99% | –
O=C(CSc1ncc(CO)n1Cc1ccc(F)cc1)NCc1ccco1 | -6.21% | –
COc1ccc(-c2noc(CSc3nnc(-c4ccccc4)n3-c3ccc(F)cc3)n2)c(OC)c1 | -0.281% | –
COc1ccc(N2CCN(C(=O)c3c(C)oc4nc(C)nc(N5CCCC5)c34)CC2)cc1 | -3.22% | –
O=C(c1cnn(-c2ccc(F)cc2)c1-n1cccc1)N1CCN(c2ccc(F)cc2)CC1 | 1.01% | –
COc1cc(Nc2nc(-c3ccc(OC)c(OC)c3)nc3ccccc23)cc(OC)c1 | -16% | –
COc1ccc(-c2cn3c(C)c(C(=O)Nc4cc(C)cc(C)c4)sc3n2)cc1 | -0.686% | –

SMILES | activity change, negative = inhibition | outcome
COc1ccc(CCNc2ncnc3onc(-c4ccc(Cl)cc4)c23)c(OC)c1 | -1.45% | –
CCC(=O)Nc1c(C(=O)N2CCN(c3ccc(F)cc3)CC2)oc2ccccc12 | 3.16% | –
Cc1cccc(NC(=O)CSc2ncc(-c3ccccc3)[nH]2)c1C | 5.88% | –
O=C(Nc1ccc(F)cc1F)c1cnn(-c2ccc(F)cc2)c1-n1cccc1 | -3.35% | –
CCOc1ccc(C2CC(=O)c3c([nH]c(C(=O)OCc4ccccc4)c3C)C2)cc1 (configuration not stated) | 2.31% | –
COc1cc(C(=O)NCC(c2ccc(Cl)cc2)N2CCOCC2)cc(OC)c1OC (configuration not stated) | 1.64% | –
Cc1ccc(Nc2ccc3cc(S(=O)(=O)N4CCCCC4)ccc3n2)cc1F | -1.23% | –
CCOc1ccc(CNC(=O)CCc2c(C)nn(-c3ccc(N4CCCCC4)nn3)c2C)cc1 | -4.7% | –
Cc1oc2ccc(O)c(CN3CCC(C)CC3)c2c1C(=O)Nc1ccccc1 | 6.18% | –
CC(=O)c1ccc(NC(c2ccc(F)cc2)c2nnc(-c3ccccc3)o2)cc1 (configuration not stated) | -9.83% | –
Fc1ccc(-c2nn(-c3ccccc3Cl)c3c2cnc2ccccc23)cc1 | -9.02% | –
Cc1ccc(OCCSc2nc(-c3cccs3)nc3cc(=O)[nH]n23)cc1Cl | -19.6% | –
COc1cccc(NC(=O)c2ccc3nc(CCc4ccccc4)oc3c2)c1 | – | inactive
O=C(COc1ccc(Cl)cc1)Nc1ccc(-c2nc3cc(Cl)ccc3o2)c(O)c1 | – | inactive
CCc1cccc(-n2nnc(-c3nsc(NC(=O)c4ccc(C)cc4)n3)c2C)c1 | – | inactive
Cc1cccc(N2CCN(c3c(CN4CCCC4)c(=O)oc4ccccc34)CC2)c1C | 1.96% | –
COc1cc(NS(=O)(=O)c2ccc3c(c2)OCC(C(=O)N2CCCC2)O3)cc(OC)c1 (configuration not stated) | -5.79% | –
NC1=NC(c2cc(F)cc(F)c2)n2c(nc3ccccc32)N1 (configuration not stated) | 1.97% | –
COc1ccc(S(=O)(=O)NCCSc2nnnn2-c2ccccc2)cc1 | -2.3% | –
CC1=C(c2ccc(Cl)cc2)S(=O)(=O)N=C1N1CCN(c2cc(C)ccc2C)CC1 | -10.5% | –
O=C(NCc1cccnc1)C(=O)NCC(c1cccnc1)N1CCN(c2ccccc2)CC1 (configuration not stated) | -9.1% | –
CCCSc1nc2sc3c(c2c(=O)n1-c1cccc(Br)c1)CC(C)(C)OC3 | – | inactive
O=C(NCCCO)C(=O)Nc1c2c(nn1-c1ccccc1)CSC2 | 13.6% | –
Cc1nc2ccccn2c(=O)c1NC(=O)c1c(F)cccc1F | -8.58% | –
CCOC(=O)C(Cc1ccccc1)NC(=O)CCc1c(C)nc2c(c(C)nn2-c2ccc(C)c(C)c2)c1C (configuration not stated) | -8% | –

SMILES | activity change, negative = inhibition | outcome
Cc1c(C)n(Cc2ccc(Cl)cc2)c2ccc(C(=O)NCCc3ccc(S(N)(=O)=O)cc3)cc12 | -1.01% | –
Cc1sc(C2C(C#N)=C(N)N(c3cccc(Cl)c3)C3=C2C(=O)CCC3)cc1CN1CCOCC1 (configuration not stated) | 1.36% | –
COc1cccc(NC(=O)N(Cc2cn(C)c3ccccc23)C2CCCCCC2)c1 | 1.22% | –
COc1cccc(N2CCN(S(=O)(=O)c3cc(Br)cc4c3N(C(=O)C3CC3)CC4)CC2)c1 | -3.4% | –
CN1c2ccc(Cl)cc2-c2nc(SCC(=O)Nc3cc(F)ccc3F)ncc2S1(=O)=O | -1.46% | –
CC(=O)N1CCCc2cc(S(=O)(=O)N3CCC(C(=O)NCc4ccc(F)cc4)CC3)ccc21 | – | inactive
CCCN1CCN(CCCNC(=O)c2cnn(-c3ccc(C)cc3)c2-n2cccc2)CC1 | – | inactive
Cc1ccc(NC(=O)CSc2nc3ccccc3c3nc(CCn4cncc4C)nn23)cc1F | 4.26% | –
CCn1cc2nc(SCc3cccc(F)c3)n(CCc3ccccc3)c(=O)c2n1 | -9.15% | –
CCC1CN(S(=O)(=O)c2cc(-c3cc(C)no3)ccc2C)c2cc(C)ccc2O1 (configuration not stated) | -0.193% | –
Cc1ccc(-n2nc(CO)c(C(=O)NCCc3ccccc3)n2)cc1 | -11.4% | –
COc1ccc(-c2nc(Cn3c(=O)cc(C)c4c(C)nn(-c5ccccc5)c43)c(C)o2)c(OC)c1 | 9.43% | –
CCOc1ccc(OCC)c(NC(=O)CN(c2ccc(C)cc2)S(=O)(=O)c2c(C)n[nH]c2C)c1 | -0.327% | –
CCc1cccc(NC(=O)CN(c2ccc(C)c(C)c2)S(=O)(=O)c2ccsc2C(=O)OC)c1 | -7.47% | –
COc1ccc(C(=O)N2CCC(c3nc4ccccc4o3)CC2)cc1 | 3.31% | –
O=C(NCc1ccc(F)cc1)c1ccc(Cn2c(SCc3ccc(F)cc3)nc3cccnc32)cc1 | – | inactive
Cc1ccc(-c2nnc3c4ccccc4c(C)nn23)cc1NC(=O)c1cccc(Br)c1 | 7.56% | –
CC(=O)Nc1cc(C(=O)NCc2ccc(F)cc2Cl)ccc1Sc1ccc(Cl)cc1 | 8.65% | –
COc1ccc(OC)c2sc(N3CCN(C(=O)C4COc5ccccc5O4)CC3)nc12 (configuration not stated) | 0.972% | –
COc1ccccc1CNC(=O)NCc1noc2ccc(C)cc12 | -1.14% | –
CC(=O)c1ccc(NC(=O)c2nc(-c3ccc(C)cc3)n3c2CCCCC3)cc1 | – | inactive
Cc1ccccc1CSc1nc(-c2ccccc2)nc2c1Cc1c(CO)cnc(C)c1O2 | – | inactive
COc1ccc(-c2nc3nc(C)cc(C)n3c2Nc2c(C)cccc2C)cc1 | -1.29% | –
COc1ccc(Cn2c(=O)c3oc4ccccc4c3n(CC(=O)Nc3ccc(F)cc3F)c2=O)cc1 | – | inactive
COc1ccc(-c2c(C)nn3c(N4CCC(C(=O)NCCC(C)C)CC4)cc(C)nc23)cc1OC | 0.974% | –

SMILES | activity change, negative = inhibition | outcome
CCc1ccc(NC(=O)CN2CCSc3ccc(S(=O)(=O)N4CCCC4)cc32)cc1 | – | inactive
O=C(NCc1ccc2c(c1)CCN2C(=O)c1ccccc1)c1ccccc1 | -1.54% | –
Cc1c(Cl)cccc1NC(=O)C(=O)NCCc1csc2nc(-c3ccccc3F)nn12 | – | inactive
CCc1ccc(NC(=O)CCCc2nnc3n(CCCOC)c(=O)c4sccc4n23)cc1 | 2.03% | –
CCn1c2ccccc2c2nnc(SCC(=O)O)nc21 | – | inactive
COc1ccc(NC(=O)CCNS(=O)(=O)c2ccc3c(c2)CCCC(=O)N3)cc1Cl | 0.351% | –
CCOC(=O)C1CCCN(S(=O)(=O)c2cc(-c3cc(C)no3)ccc2OC)C1 (configuration not stated) | -9.52% | –
O=C(Cn1cc(SCc2cccc(Cl)c2)c2ccccc21)N1CCCCC1 | 8.44% | –
CCCCOc1ccc(NC(=O)c2cc3c(n(-c4ccc(Cl)cc4)c2=O)CCCC3=O)cc1 | -0.531% | –
O=C(CC1N=C2c3ccccc3N=C(SCc3cccc(Cl)c3)N2C1=O)NCc1ccc2c(c1)OCO2 (configuration not stated) | 1.41% | –
COc1ccc(C2C(=O)N(C3CCCCCC3)CC(=O)N2CCc2ccc(Cl)cc2)cc1OC (configuration not stated) | – | inactive
COc1ccc(OC)c(-c2nc(C(N)=O)c3c(n2)n(-c2ccc4c(c2)OCO4)c(=O)n3C)c1 | -7.35% | –
CCOc1ccccc1NC(=O)Cn1c(=O)n(Cc2ccco2)c(=O)c2sc3ccccc3c21 | -8.83% | –
Cn1c(=O)c2c(SCC(=O)N3CCc4ccccc43)nc(-c3ccc(Cl)cc3)nc2n(C)c1=O | – | inactive
Cc1ccccc1CNC(=O)c1ccc(NC(=O)N2CCCCc3ccccc32)cc1 | 9.36% | –
COc1ccccc1CNC(=O)CCCn1c(=O)c2ccccc2n(CC(=O)Nc2ccc(C)cc2Cl)c1=O | -9.25% | –
O=C(Nc1nnc(C2CC(=O)N(c3ccc(Cl)cc3)C2)s1)c1ccco1 (configuration not stated) | -4.59% | –
CCOC(=O)c1oc2ccc(S(=O)(=O)n3nc(-c4ccccc4OC)cc3N)cc2c1C | -7.27% | –
COc1ccc(CNC(=O)COCc2cc(-c3cccs3)on2)cc1OC | – | inactive
O=C(CSc1n[nH]c(-c2ccccc2)n1)N1CCCCC1 | -1.92% | –
CCCN(CCC)C(=O)C(Cc1ccccc1)NS(=O)(=O)c1ccc2c(c1)c(=O)n(C)c(=O)n2C (configuration not stated) | -0.144% | –
O=C(NCc1ccc(Cl)cc1)c1ccc2c(c1)nnn2C1CCCC1 | – | inactive
